HPGD inh: qHTS Assay for Inhibitors of HPGD (15-Hydroxyprostaglandin Dehydrogenase) | purified HPGD, NADH fluorescence kinetic, PGE2 substrate | Potency, µM, for the others: top-dose activity change, negative = inhibition, actives largely listed as inhibitors | 4.3% of 150,000 active | AID 894, 2007; active means well fitted inhibition curve with a large enough effect, not every such curve was filed as active; inconclusive means small, poorly fitted or top-dose-only effect, or another doubt; inactive means no such curve, though single readings can be large or run the other way
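20 nM HPGD preincubated 15 min at room temperature with compound in 50 mM Tris-HCl pH 8, 0.01% Tween 20. Started with 1 mM NAD+ and 30 uM prostaglandin E2; NADH fluorescence (360/450 nm) read 5 times over 30-s intervals, last minus first.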
Tau fibril FP: qHTS for Inhibitors of Tau Fibril Formation, Fluorescence Polarization | Microtubule-associated protein tau (Homo sapiens), P10636 | K18 P301L tau heparin fibrillization, Alexa594 FP, 6 h | Potency, µM (series often up to 57.7 µM), for the others: at the top dose activity, negative = inhibition, most hits filed as inhibitors | 0.39% of 280,000 active; further: nearly all actives have a fitted effect of over 55% in size
Target sequence (P10636 561-689 P618L limits assumed): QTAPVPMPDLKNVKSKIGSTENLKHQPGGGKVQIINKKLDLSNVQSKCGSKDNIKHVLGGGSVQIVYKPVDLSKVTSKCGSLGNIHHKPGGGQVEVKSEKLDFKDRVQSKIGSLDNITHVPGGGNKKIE
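FP of Alexa 594-tau after heparin (20 uM) induction. Substrate: human K18 P301L, 15 uM unlabeled, 0.24 uM labeled. Buffer 100 mM sodium acetate pH 7. 6 hr, 37 C.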
Tau fluor cs: Counterscreen qHTS for Inhibitors of Tau Fibril Formation, Fluorescence Polarization; tau K18 P301L Alexa594 fluorescence, heparin fibrillization; Potency, µM (top dose mostly 57.7 µM), without a hit: at the top dose activity change, negative = decrease; 0.93% of 280,000 active; AID 1463, 2008; further: nearly all actives have a fitted effect of over 55% in size
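Human tau K18 P301L (15 uM unlabeled, 0.24 uM Alexa 594-labeled) in 100 mM sodium acetate pH 7 with 20 uM heparin, 6 hr at 37 C. ThT 30 uM added, 1 hr ambient; Alexa 594 FP and total fluorescence read at 555/632 nm.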
ALDH1A1 block: qHTS Assay for Inhibitors of Aldehyde Dehydrogenase 1 (ALDH1A1). Purified ALDH1A1, NADH fluorescence, propionaldehyde substrate. Potency, µM (doses to about 75.3 µM), inactives show at the highest dose activity, negative = inhibition, most hits filed as inhibitors. Aldehyde dehydrogenase 1A1 (Homo sapiens), P00352. 7.3% of 220,000 active. AID 1030, 2008; active means well fitted inhibition curve with a large enough effect, not every such curve was filed as active; inconclusive means small, poorly fitted or top-dose-only effect, or another doubt; inactive means no such curve, though single readings can be large or run the other way;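 further: plate controls were no enzyme wells and a reference inhibitor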
Tau fibril ThT: qHTS for Inhibitors of Tau Fibril Formation, Thioflavin T Binding | AID 1460, 2008 | recombinant tau K18 P301L, heparin-induced fibrillization, ThT fluorescence | 2.1% of 270,000 active | Microtubule-associated protein tau (Homo sapiens), P10636 | Potency, µM (top dose mostly 57.4 µM), for inactives: at the highest dose activity, negative = inhibition, most hits filed as inhibitors; further: nearly all actives have a fitted effect of over 55% in size
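Fibril formation assay: tau K18 P301L at 15 uM with trace Alexa 594 label, heparin inducer 20 uM, pH 7 sodium acetate buffer, 37 C for 6 hr; endpoint ThT signal.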
NPSR antag: qHTS Assay for Antagonists of the Neuropeptide S Receptor: cAMP Signal Transduction. CHO-NPSR cells, cAMP TR-FRET, antagonist mode. Potency, µM (series often up to 38.3 µM), for inactives: at the top dose activity change, negative = inhibition, most hits filed as inhibitors. 1% of 220,000 active. AID 1461, 2008; further: nearly all actives have a fitted effect of over 50% in size
Target sequence (Q6W5P4 whole entry, looked up): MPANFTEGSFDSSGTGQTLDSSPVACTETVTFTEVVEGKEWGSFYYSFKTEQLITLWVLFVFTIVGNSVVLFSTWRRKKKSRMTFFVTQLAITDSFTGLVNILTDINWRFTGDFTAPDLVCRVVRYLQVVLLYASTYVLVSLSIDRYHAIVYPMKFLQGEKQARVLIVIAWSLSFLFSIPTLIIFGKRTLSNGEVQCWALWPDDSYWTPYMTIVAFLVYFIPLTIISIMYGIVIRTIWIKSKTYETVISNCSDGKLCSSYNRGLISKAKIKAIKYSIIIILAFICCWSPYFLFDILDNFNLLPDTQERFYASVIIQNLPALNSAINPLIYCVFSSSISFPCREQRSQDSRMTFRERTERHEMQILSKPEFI
* = called active by the depositor; ? = inconclusive; · = not tested or not shown; ! = not active in a repeat; [ ] = dose if it differs, or a comment. Hits are enriched below; roughly 9.5% of the tested compounds scored in any of these assays. Unless noted, the call rests on the fitted dose curve; in most records, active means well fitted curve in the direction sought with a large enough effect; inconclusive means small, poorly fitted or top-dose-only effect, or another doubt; inactive means no such curve, though single readings can be large; an effect the other way counts as inactive or inconclusive. Unless noted, on the % scale 0 is the no-effect control and ±100 the full control effect; potency means the concentration at half of the fitted maximal effect.

SMILES	HPGD inh	Tau fibril FP	Tau fluor cs	ALDH1A1 block	Tau fibril ThT	NPSR antag
CCOc1ccc2nc(N3CCCC(C(=O)Nc4cc(Cl)c(OC)cc4OC)C3)sc2c1 (stereo not given)	·	2%	?	·	?	·
Nc1ncc([N+](=O)[O-])c(Oc2ccccc2F)n1	·	5%	-26%	·	?	-9%[7.67 µM]
CS(=O)(=O)Nc1ccc(Br)cc1C(=O)c1ccccc1	-16%	3%	-3%	22%	5%	7%[46.1 µM]
CC(C)c1ccc(NS(=O)(=O)c2ccc3[nH]cc(C(=O)N4CCC(C(N)=O)CC4)c(=O)c3c2)cc1	-14%	-7%	-13%	-1%	-10%	1%[46.1 µM]
Cc1cccn2c(=O)c(/C=C(\C#N)S(=O)(=O)c3ccccc3)c(N3CCC(C(N)=O)CC3)nc12	28µM*	10%	-14%	?	?	-18%[46.1 µM]
CCn1c(SCC(=O)Nc2cccc(NC(C)=O)c2)nnc1C(C)C	-12%	2%	0%	3%	1%	1%[46.1 µM]
Cc1ccc(S(=O)(=O)N2CCOCC2)cc1NC(=O)c1cc2c(s1)CCC2	-5%	3%	-13%	?	-4%	-7%[46.1 µM]
COc1cccc(OC)c1C(=O)Nc1nnc(-c2cccs2)s1	·	0%	-8%	7.9µM*	?	21%
Cn1c(=O)c(Sc2ccccc2)c(O)c2ccccc21	·	2%	5%	25µM*	-2%	13%
COc1ccc(C(=O)CCN2CCc3cc(OC)c(OC)cc3C2)cc1	·	17%	11%	0.22µM*	?	5%
CN(C1CCCCC1)S(=O)(=O)c1ccc(NC(=O)c2ccc(Br)o2)cc1	-28%	?	?	?	-5%	-25%[46.1 µM]
C/C(CC(C)(C)C1CCCCC1)=N\NC(N)=S	-11%	-3%	-11%	?	-18%	3.2µM*
C[N+](C)(C)CC(=O)N/N=C\c1ccncc1	-7%	·	·	-4%[13.5 µM]	·	·
O=C(CC1SC(=O)N(c2ccccc2)C1=O)Nc1cccc2ccccc12 (stereo not given)	·	-9%	-28%	·	?	-4%
CCCc1cc(=O)[nH]c(SCC)n1	-9%	0%	7%	3%	-1%	1%[46.1 µM]
O=C(O)c1cc(Cl)c(Cl)cc1C(=O)N1CCCC1	-12%	-9%	-2%	7%	-12%	-15%[46.1 µM]
COc1ccc(CN2C(=O)N(c3ccc(F)cc3)C(=O)C2CC(=O)Nc2ccccc2)cc1 (stereo not given)	·	-13%	-18%	·	3%	·
COc1cccc(C(=O)N2c3ccccc3Sc3ccccc32)c1	14µM*	11%	6%	3%	7%	-19%
CCCCNc1c(NC(C)=O)c(=O)oc2ccccc12	-2%	-5%	-3%	6%	-5%	11%
Cc1ccc(NC(=S)N/N=C2\CC3CC=CC23)c(C)c1 (stereo not given)	·	-6%	-12%	25µM*	?	19%
Cc1nn(CC(=O)NCc2ccc(-n3cccn3)cc2)c(C)c1[N+](=O)[O-]	-10%	-13%	0%	3%	-4%	-16%
Cc1ccc(CNC(=O)C2CCN(C(=O)N3CC(C)Oc4ccc(Cl)cc43)CC2)cc1 (stereo not given)	·	-15%	?	·	?	·
COc1ccc(N2CCN(S(=O)(=O)c3ccc(F)c(C(=O)Nc4ccccc4Cl)c3)CC2)cc1	·	12%	-9%	·	5%	·
COc1ccc(NS(=O)(=O)c2ccc(SC)cc2)c(OC)c1	-11%	0%	-19%	8.9µM*	-11%	-19%[46.1 µM]
O=C(c1ccco1)N1CCN(Cc2cn[nH]c2-c2cccc3ccccc23)CC1	·	2%	-6%	·	-2%	7%
SMILES	HPGD inh	Tau fibril FP	Tau fluor cs	ALDH1A1 block	Tau fibril ThT	NPSR antag
CSc1nnc(NC(=O)c2ccc(C)c(S(=O)(=O)N3CCOCC3)c2)s1	20µM*	0%	3%	?	-4%	-16%[46.1 µM]
Cc1oc(-c2ccc(C(=O)NCCC(C)C)cc2)nc1CS(=O)(=O)c1ccccc1	·	2%	-4%	·	9%	·
Cc1ccc(S(=O)(=O)OCC(=O)O)cc1	-1%	·	·	-6%[13.5 µM]	·	·
O=C(CSc1nc(-c2ccccc2)cs1)NCc1ccco1	28µM*	-3%	-10%	25µM*	-11%	27%[46.1 µM]
O=C(NCc1ccccc1)c1cc(-c2ccncc2)nc2ccc(S(=O)(=O)N3CCOCC3)cc12	-22%	-8%	-17%	0.79µM*	-17%	-3%
CC(C)(C)C(=O)N1CCN(c2ccc([N+](=O)[O-])cc2-n2cccc2)CC1	·	9%	-13%	·	·	-58%
CC1CN=C(N(C(=O)Nc2ccccc2)c2ccc(S(=O)(=O)N3CCOCC3)cc2)S1 (stereo not given)	20µM*	6%	3%	11%	3%	-9%[46.1 µM]
CCn1c(=O)c(=O)[nH]c2cc(C(=O)NC3CCCC3)ccc21	·	-1%	-11%	?	?	4%
COCCNC(=O)CSCc1nc(-c2ccc(SC)cc2)oc1C	?	7%	3%	?	-5%	5%[46.1 µM]
COc1ccc2nc(Nc3ccccc3)sc2c1	·	11%	18µM*[quencher]	2%	14µM*	-20%
COc1ccc(-c2nc(NC(=O)c3cc(C(C)(C)C)nn3C)sc2C)cc1	?	1%	-16%	?	-13%	-14%[46.1 µM]
COc1ccc(OC)c(NS(=O)(=O)c2ccc3[nH]c4c(c3c2)CCCCC4)c1	·	3%	11µM*[quencher]	·	-2%	·
CC(=O)c1ccc(Oc2cc(-c3ccccc3)nc(-c3ccccc3)n2)cc1	-11%	-13%	-12%	0%	-6%	-12%
O=c1c(OC2OC(CO)C(O)C(O)C2O)c(-c2ccc(O)c(O)c2)oc2cc(O)cc(O)c12 (stereo not given)	-16%	4%	-9%	-14%	-18%	-4%
CC1=CC(C)(C)n2c(O)c(N=N)c3c(C)c(C)cc1c32	·	-15%	?	·	25µM*	-42%
Cc1cccc(-n2cc(CN3CCCN(C=O)CC3)c(-c3cccc(F)c3)n2)c1	·	-3%	-16%	10µM*	-7%	42%
Cc1ccc(N2CCN(C(=O)c3cc(S(=O)(=O)N4CCCCC4)c[nH]3)CC2)c(C)c1	·	1%	-4%	·	-1%	·
O=C(O)c1ccccc1C(=O)NNc1ccc(Cl)cc1Cl	·	4%	-6%	25µM*	?	18%
CCn1ccnc1CN(C)Cc1cn(-c2cccc(C)c2)nc1-c1cccc(F)c1	·	8%	-12%	20µM*	?	?
COC(=O)c1c(-c2cccs2)csc1NC(=O)c1ccc(Br)cc1	·	?	-24%	·	16µM*	·
c1ccc(CCNc2c3c(nc4ncnn24)CCC3)cc1	18µM*	-11%	-12%	3.5µM*	-15%	9%[46.1 µM]
Cc1csc(NC(=O)CSc2nc3sc(C)c(C)c3c(=O)[nH]2)n1	13µM*	-10%	-15%	18µM*	?	-12%[46.1 µM]
Cc1oc(-c2cccs2)nc1CS(=O)CC(=O)NCCc1ccccc1 (stereo not given)	32µM*	-2%	-16%	?	?	-9%[46.1 µM]
COc1ccc(C=O)cc1COc1ccc(C)cc1[N+](=O)[O-]	-23%	3%	-1%	10µM*	0%	-10%[46.1 µM]

From PubChem
